Measured values from PubChem BioAssay AID1159580 (chemical genetic matrix, 2015).
Where “and” joins values, the source holds several entries; their conditions need not be identical. Identical values can stand only once. Hit rate of the full screen: of about 5,500 compounds, about 2,000 (36%) were called active. Roughly 18% stayed inconclusive and do not appear here. Cut-off read from the data, not from the text of the source: active = normalized growth mostly below about 0.91 (no sharp cut-off); inconclusive = no clear call, values can overlap the other calls; inactive = mostly above about 0.92. The list shows a part of the results.

Experiment: chemical genetic growth profiling, strain panel (AID 1159580);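 note: tested at 20 µM; growth read once vehicle control cultures reached saturation at 30 °C; 1 = growth at the plate median or of vehicle wells; lower values mean less growth of the strain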
Settings: S. cerevisiae deletion strains, growth OD

Measured: normalized growth

CN1C2C[C@H](OC(=O)[C@H](CO)c3ccccc3)C[C@H]1[C@@H](O)C2
inactive: locus YAL021C, strain ccr4, active compounds read low 0.979 | locus YAL026C, strain drs2, active compounds read low 1.04 | locus YAL030W, strain snc1, active compounds read low 1.02 | locus YBL061C, strain skt5, active compounds read low 1.03 | locus YBR009C, strain hhf1, active compounds read low 1.01 | locus YBR021W, strain FUR4, active compounds read low 0.995 | locus YBR023C, strain chs3, active compounds read low 1.02 | locus YBR171W, strain sec66, active compounds read low 1.01 | locus YBR229C, strain ROT2, active compounds read low 1.01 | locus YBR231C, strain swc5, active compounds read low 1.02 | locus YBR279W, strain paf1, active compounds read low 1.02 | locus YCL011C, strain gbp2, active compounds read low 1.01 | locus YCL016C, strain dcc1, active compounds read low 0.998 | locus YCL029C, strain bik1, active compounds read low 0.997 | locus YCL069W, strain vba3, active compounds read low 1.01 | locus YCR088W, strain abp1, active compounds read low 1.01 | locus YDL005C, strain med2, active compounds read low 1.03 | locus YDL035C, strain GPR1, active compounds read low 1.02 | locus YDL040C, strain nat1, active compounds read low 1.02 | locus YDL074C, strain BRE1, active compounds read low 1.01 | locus YDL101C, strain DUN1, active compounds read low 1.01 | locus YDL134C, strain PPH21, active compounds read low 1.01 | locus YDL185W, strain tfp1, active compounds read low 0.992 | locus YDL192W, strain arf1, active compounds read low 0.995 | locus YDR001C, strain nth1, active compounds read low 1.02 | locus YDR069C, strain doa4, active compounds read low 1.03 | locus YDR101C, strain arx1, active compounds read low 1 | locus YDR137W, strain rgp1, active compounds read low 1.03 | locus YDR159W, strain sac3, active compounds read low 1.05 | locus YDR162C, strain NBP2, active compounds read low 1.02 | locus YDR195W, strain ref2 1.01 | locus YDR297W, strain sur2, active compounds read low 1.02 | locus YDR318W, strain mcm21, active compounds read low 1 | locus YDR334W, strain swr1, active compounds read low 1.01 | locus YDR335W, strain msn5, active compounds read low 1.02 | locus YDR388W, active compounds read low 1 | locus YDR392W, strain spt3, active compounds read low 0.911 | locus YDR502C, strain sam2, active compounds read low 1.01 | locus YEL003W, strain gim4, active compounds read low 1.03 | locus YEL037C, strain rad23, active compounds read low 1.01 | locus YEL061C, strain CIN8 (second series), active compounds read low 1.02 | locus YEL061C, strain CIN8, active compounds read low 1.01 | locus YER015W, strain faa2, active compounds read low 1.01 | locus YER016W, strain bim1, active compounds read low 1.03 | locus YER110C, active compounds read low 1 | locus YER111C, strain swi4, active compounds read low 1.02 | locus YER155C, strain BEM2 (second series), active compounds read low 1.02 | locus YER155C, strain BEM2, active compounds read low 1.01 | locus YER167W, strain BCK2, active compounds read low 1 | locus YFR010W, strain ubp6, active compounds read low 1.04 | locus YGL078C, strain dbp3, active compounds read low 0.999 | locus YGL086W, strain mad1, active compounds read low 0.993 | locus YGL167C, strain pmr1, active compounds read low 1.02 | locus YGL173C, strain kem1, active compounds read low 1.03 | locus YGL227W, strain vid30, active compounds read low 1.02 | locus YGL240W, strain doc1, active compounds read low 1.02 | locus YGL248W, strain PDE1, active compounds read low 1.01 | locus YGL253W, strain hxk2, active compounds read low 1.04 | locus YGR078C, strain PAC10, active compounds read low 1.01 | locus YGR135W, strain pre9, active compounds read low 1 | locus YGR229C, strain SMI1, active compounds read low 1.02 | locus YGR252W, strain gcn5, active compounds read low 0.955 | locus YHR013C, strain ard1, active compounds read low 1.01 | locus YHR027C, strain rpn1, active compounds read low 1.01 | locus YHR030C, strain SLT2, active compounds read low 1.01 | locus YHR079C, strain IRE1 (second series), active compounds read low 1 | locus YHR079C, strain IRE1, active compounds read low 0.992 | locus YHR094C, strain hxt1, active compounds read low 0.992 | locus YHR129C, strain ARP1, active compounds read low 1.01 | locus YHR142W, strain chs7, active compounds read low 1.03 | locus YHR200W, strain rpn10, active compounds read low 1 | locus YIL066C, strain RNR3, active compounds read low 1.02 | locus YIL073C, strain SPO22, active compounds read low 1.01 | locus YIL125W, strain kgd1, active compounds read low 0.991 | locus YIR030C, strain dcg1, active compounds read low 0.99 | locus YJL092W, strain hpr5, active compounds read low 1.02 | locus YJL095W, strain BCK1 (second series), active compounds read low 1.01 | locus YJL095W, strain BCK1, active compounds read low 1.02 and 1 | locus YJL115W, strain asf1, active compounds read low 1.01 | locus YJL129C, strain trk1, active compounds read low 1.02 | locus YJL134W, strain LCB3, active compounds read low 1.01 | locus YJL154C, strain vps35, active compounds read low 1.02 | locus YJL164C, strain tpk1, active compounds read low 0.996 | locus YJL166W, strain qcr8, active compounds read low 1.03 | locus YJL168C, strain set2, active compounds read low 1 | locus YJL187C, strain SWE1 (second series), active compounds read low 1.01 | locus YJR043C, strain POL32, active compounds read low 1.03 | locus YJR066W, strain TOR1, active compounds read low 0.96 | locus YJR075W, strain HOC1, active compounds read low 1.01 | locus YKL009W, strain mrt4, active compounds read low 1.01 | locus YKL068W, active compounds read low 0.987 | locus YKL085W, strain MDH1 (second series), active compounds read low 1.01 | locus YKL085W, strain MDH1, active compounds read low 1.01 | locus YKL160W, strain elf1, active compounds read low 1 | locus YKL190W, strain CNB1, active compounds read low 1.01 | locus YKR001C, strain vps1, active compounds read low 0.981 | locus YKR026C, strain gcn3, active compounds read low 1.01 | locus YKR091W, strain srl3, active compounds read low 1.02 | locus YLL001W, strain dnm1, active compounds read low 1.02 | locus YLL026W, active compounds read low 1.02 | locus YLL041C, strain sdh2, active compounds read low 1.02 | locus YLR027C, strain aat2, active compounds read low 1.03 | locus YLR039C, strain RIC1, active compounds read low 1.03 | locus YLR058C, strain SHM2, active compounds read low 1.01 | locus YLR102C, strain apc9, active compounds read low 0.997 | locus YLR113W, strain HOG1, active compounds read low 0.978 | locus YLR221C, strain rsa3, active compounds read low 1.02 | locus YLR258W, strain gsy2, active compounds read low 1.02 | locus YLR262C, strain YPT6 (second series), active compounds read low 1.03 | locus YLR262C, strain YPT6, active compounds read low 1.05 | locus YLR268W, strain sec22, active compounds read low 0.995 | locus YLR320W, strain mms22, active compounds read low 1.04 | locus YLR330W, strain CHS5, active compounds read low 1.01 | locus YLR342W, strain FKS1 (second series), active compounds read low 1.02 | locus YLR342W, strain FKS1, active compounds read low 1.02 | locus YLR357W, strain rsc2, active compounds read low 1 | locus YLR370C, strain arc18, active compounds read low 1.01 | locus YLR371W, strain rom2, active compounds read low 0.989 | locus YLR384C, strain iki3, active compounds read low 1.02 | locus YLR418C, strain cdc73, active compounds read low 0.991 | locus YML016C, strain PPZ1, active compounds read low 1.01 | locus YML032C, strain rad52, active compounds read low 0.99 | locus YML120C, strain ndi1, active compounds read low 1 | locus YML124C, strain tub3, active compounds read low 1 | locus YMR058W, strain fet3, active compounds read low 1.03 | locus YMR078C, strain ctf18, active compounds read low 0.999 | locus YMR125W, strain sto1, active compounds read low 0.983 | locus YMR129W, active compounds read low 1.02 | locus YMR205C, strain PFK2, active compounds read low 1.04 | locus YMR223W, strain ubp8, active compounds read low 1.02 | locus YMR231W, strain pep5, active compounds read low 1.01 | locus YMR263W, strain SAP30, active compounds read low 1.01 | locus YMR307W, strain GAS1, active compounds read low 0.97 | locus YNL067W, strain RPL9B, active compounds read low 1.01 | locus YNL071W, strain lat1, active compounds read low 1.02 | locus YNL183C, strain NPR1, active compounds read low 0.96 | locus YNL209W, strain ssb2, active compounds read low 1.04 | locus YNL233W, strain BNI4, active compounds read low 0.992 | locus YNL248C, strain rpa49, active compounds read low 0.941 | locus YNL250W, strain rad50, active compounds read low 1 | locus YNL271C, strain bni1, active compounds read low 0.99 | locus YNL298W, strain CLA4, active compounds read low 1.02 | locus YNL307C, strain MCK1, active compounds read low 0.995 | locus YNL322C, strain KRE1 (second series), active compounds read low 1.01 | locus YNR049C, strain mso1, active compounds read low 1.01 | locus YNR052C, strain pop2, active compounds read low 0.992 | locus YOL006C, strain TOP1, active compounds read low 0.998 | locus YOL012C, strain htz1 0.77 | locus YOL147C, strain pex11, active compounds read low 1 | locus YOR001W, strain rrp6, active compounds read low 1.04 | locus YOR061W, strain CKA2, active compounds read low 1.01 | locus YOR069W, strain VPS5, active compounds read low 1.01 | locus YOR070C, strain gyp1, active compounds read low 1.03 | locus YOR080W, strain dia2, active compounds read low 1.02 | locus YOR083W, strain WHI5, active compounds read low 1.01 | locus YOR106W, strain vam3, active compounds read low 0.994 | locus YOR136W, strain idh2, active compounds read low 0.992 | locus YOR144C, strain elg1, active compounds read low 0.997 | locus YOR184W, strain ser1, active compounds read low 1.02 | locus YOR231W, strain MKK1, active compounds read low 0.99 | locus YOR265W, strain rbl2, active compounds read low 1.01 | locus YOR270C, strain vph1, active compounds read low 1.07 | locus YOR290C, strain snf2, active compounds read low 0.969 | locus YOR316C, strain cot1, active compounds read low 1 | locus YPL051W, strain arl3, active compounds read low 1 | locus YPL078C, strain atp4, active compounds read low 0.984 | locus YPL106C, strain sse1, active compounds read low 1.01 | locus YPL240C, strain hsp82, active compounds read low 1.02 | locus YPL256C, strain CLN2, active compounds read low 1 | locus YPR119W, strain clb2, active compounds read low 1 | locus YPR141C, strain kar3, active compounds read low 0.995 | locus YPR163C, strain tif3, active compounds read low 1.02 | locus YPR167C, strain met16, active compounds read low 1 | strain wtn01, active compounds read low 0.986
